These results are taken from PubChem BioAssay (NCI).

About 83,000 compounds went through this panel and 20% of them were active in at least one assay; those are over-represented in the sample as a whole.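 Assay: single dose, 48 h. Readout: percent growth (0 = no net growth; negative = cell death). Active: <10.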 Unmarked numbers belong to inactive results. The source made the active and inactive calls.

Holding throughout (test): NCI-60 one-dose screen, 48 h (100 = growth as untreated, 0 = no growth, -100 = all killed)
The subject of one experiment is K-562 leukemia. The following applies: 10 µM unless noted.
The test system of the next experiment is MALME-3M melanoma. The following applies: 10 µM unless noted.
A further experiment deals with MDA-MB-231 breast. The following applies: 10 µM unless noted.
The test system of another experiment is RXF 393 renal. The following applies: 10 µM unless noted.
The test system of the next experiment is SF-268 CNS. The following applies: 10 µM unless noted.
For a further experiment, the system named is SF-295 CNS. The following applies: 10 µM unless noted.
For another experiment, the system named is SF-539 CNS. The following applies: 10 µM unless noted.
For the next experiment, the system named is UACC-257 melanoma. The following applies: 10 µM unless noted.
In a further experiment the test system is M14 melanoma. The following applies: 10 µM unless noted.
The next experiment has as its system HCT-15 colon. The following applies: 10 µM unless noted.
A further experiment concerns HT29 colon. The following applies: 10 µM unless noted.
In the next experiment the test system is SNB-75 CNS. The following applies: 10 µM unless noted.
In another experiment the test system is SNB-19 CNS. The following applies: 10 µM unless noted.
The next experiment relates to U251 CNS. The following applies: 10 µM unless noted.
In another experiment the test system is PC-3 prostate. The following applies: 10 µM unless noted.
A further experiment concerns SK-MEL-5 melanoma. The following applies: 10 µM unless noted.
The test system of another experiment is UACC-62 melanoma. The following applies: 10 µM unless noted.
In another experiment the test system is LOX IMVI melanoma. The following applies: 10 µM unless noted.
The test system of a further experiment is SK-MEL-28 melanoma. The following applies: 10 µM.
A further experiment relates to SK-MEL-2 melanoma. The following applies: 10 µM unless noted.

`CC1=C(C(=O)OCC2CCN(C(=O)OC(C)(C)C)CC2)[C@H](c2cccc(C#N)c2)C2=C(CC(C)(C)CC2=O)N1`: the growth with K-562 leukemia was 24.3%; with MALME-3M melanoma, 66.1%; in the experiment on MDA-MB-231 breast it was 59.7%; in the experiment with RXF 393 renal, 83.2%; with SF-268 CNS, 52.5%; in the experiment on SF-295 CNS, 40.5%. The growth with SF-539 CNS was 48%; in the experiment on UACC-257 melanoma it was 70%; in the experiment on M14 melanoma, 50.4%; with HCT-15 colon, 23.7%; in the experiment with HT29 colon it was 30.9%; in the experiment with SNB-75 CNS, 62.5%. Further, the growth in the experiment on SNB-19 CNS is 51.7%; in the experiment with U251 CNS, 47.6%; in the experiment with PC-3 prostate, 59.4%; with SK-MEL-5 melanoma, 20.5%; in the experiment with UACC-62 melanoma, 43.5%; in the experiment on LOX IMVI melanoma, 15.2%. The growth in the experiment on SK-MEL-28 melanoma is 68.4%; in the experiment with SK-MEL-2 melanoma, 75.3%.
Consider `CC[C@]1(O)C[C@@H]2CN(CCc3c([nH]c4ccccc34)[C@@](C(=O)OC)(c3cc4c(cc3OC)N(C)[C@H]3[C@@](O)(C(=O)OC)[C@H](OC(C)=O)[C@]5(CC)C=CCN6CC[C@]43[C@@H]65)C2)C1`, for which the growth with K-562 leukemia is 15.3%; with MALME-3M melanoma, 40.9%; in the experiment with MDA-MB-231 breast, -15.3% (active); in the experiment with RXF 393 renal, 22.1%; in the experiment on SF-268 CNS it was 17.3%; in the experiment on SF-295 CNS, 8.85% (active). Besides, the growth in the experiment with SF-539 CNS is -2.89% (active); in the experiment with UACC-257 melanoma it was 64.4%; in the experiment with M14 melanoma it was 3.97% (active); in the experiment on HCT-15 colon it was 14.6%; with HT29 colon, 8.06% (active); with SNB-75 CNS, 3.82% (active). The growth is 29.8% in the experiment on SNB-19 CNS; 16.6% in the experiment with U251 CNS; 20% in the experiment on PC-3 prostate; -54.6% (active) in the experiment on SK-MEL-5 melanoma; 34.4% with UACC-62 melanoma; 15.3% in the experiment with LOX IMVI melanoma. Also, the figures for the growth in the experiment on SK-MEL-28 melanoma and in the experiment with SK-MEL-2 melanoma were 66% and 39.8%, respectively.
Regarding `COc1cc(CNC(=O)Cc2ccccc2)ccc1OCc1cn(-c2ccc(F)cc2)nn1`, the growth was 91.8% in the experiment on K-562 leukemia; 114% in the experiment with MALME-3M melanoma; 89.5% with MDA-MB-231 breast; 125% with RXF 393 renal; 98.1% in the experiment on SF-268 CNS; 101% with SF-295 CNS. Also, the growth was 99.5% in the experiment with SF-539 CNS; 97.7% in the experiment with UACC-257 melanoma; 101% in the experiment with M14 melanoma; 106% in the experiment on HCT-15 colon; 111% with HT29 colon; 91.7% in the experiment with SNB-75 CNS. The growth in the experiment with SNB-19 CNS is 103%; in the experiment on U251 CNS, 97.3%; with PC-3 prostate, 98.5%; in the experiment on SK-MEL-5 melanoma, 89.1%; in the experiment with UACC-62 melanoma it was 85.3%; with LOX IMVI melanoma, 99.6%. In addition, the values for the growth with SK-MEL-28 melanoma and in the experiment with SK-MEL-2 melanoma were 103% and 101%, respectively.
For the compound `CCCCCCC(O)(c1ccc(F)cc1)C(CN1CCOCC1)c1ccccc1` (stereo not given), the growth in the experiment on K-562 leukemia is 12.9%; with MALME-3M melanoma, 24.5%; with MDA-MB-231 breast, 26.2%; in the experiment with RXF 393 renal, 20.6%; in the experiment with SF-268 CNS, 47.4%; in the experiment with SF-295 CNS it was -21.5% (active). The growth was 79.1% in the experiment on SF-539 CNS; 57.2% with UACC-257 melanoma; 35.5% in the experiment on M14 melanoma; 28.1% in the experiment with HCT-15 colon; 33.1% with HT29 colon; 32.8% in the experiment with SNB-75 CNS. The growth was 42% in the experiment with SNB-19 CNS; 28% in the experiment with U251 CNS; 15.4% in the experiment with PC-3 prostate; 52.8% with SK-MEL-5 melanoma; 22.6% in the experiment on UACC-62 melanoma; 29.5% with LOX IMVI melanoma. Besides, the growth in the experiment with SK-MEL-28 melanoma is 68.1%; in the experiment on SK-MEL-2 melanoma it was 36.4%.
Take `CCCCN1CCN(c2ccc3nc(-c4ccc5nc(-c6ccc(OCC)cc6)[nH]c5c4)[nH]c3c2)CC1`: the growth in the experiment on K-562 leukemia was -29.1% (active); in the experiment on MALME-3M melanoma it was 36%; in the experiment on MDA-MB-231 breast, 111%; in the experiment with RXF 393 renal it was 36.9%; in the experiment with SF-268 CNS it was 77.1%; with SF-295 CNS it was 48.7%. Besides, the growth in the experiment on SF-539 CNS is 67.9%; with UACC-257 melanoma, 68.2%; with M14 melanoma, 32.7%; in the experiment with HCT-15 colon, 16.6%; with HT29 colon it was 21.4%; in the experiment with SNB-75 CNS, 60%. The growth in the experiment with SNB-19 CNS is 85.3%; in the experiment on U251 CNS, 60.5%; in the experiment on PC-3 prostate, 56.7%; with SK-MEL-5 melanoma, 49.3%; in the experiment with UACC-62 melanoma, 59.9%; in the experiment on LOX IMVI melanoma it was -81% (active). Also, the growth with SK-MEL-28 melanoma was 61.6%; in the experiment on SK-MEL-2 melanoma it was 86.6%.
As to `COC(=O)/C(CCC=C(C)C)=C1\[C@@H](OC(C)=O)C[C@@]2(C)[C@H]1C[C@@H](O)[C@H]1[C@@]3(C)CC[C@H](NCCO)[C@@H](C)[C@@H]3CC[C@@]12C`, the growth was 94.8% with K-562 leukemia; 93% with MALME-3M melanoma; 106% in the experiment on MDA-MB-231 breast; 109% in the experiment with RXF 393 renal; 104% in the experiment with SF-268 CNS; 101% with SF-295 CNS. Besides, the growth was 101% with SF-539 CNS; 107% in the experiment with UACC-257 melanoma; 94.2% in the experiment on M14 melanoma; 103% in the experiment with HCT-15 colon; 104% with HT29 colon; 100% with SNB-75 CNS. Moreover, the growth with SNB-19 CNS is 98.4%; in the experiment with U251 CNS, 103%; in the experiment on PC-3 prostate, 102%; in the experiment on SK-MEL-5 melanoma it was 102%; in the experiment with UACC-62 melanoma, 98%; in the experiment with LOX IMVI melanoma it was 94.2%. The growth with SK-MEL-28 melanoma is 106%; in the experiment on SK-MEL-2 melanoma, 109%.
Turning to `Oc1c(C(Nc2ccccn2)c2cccc(Oc3ccccc3)c2)ccc2cccnc12` (stereo not given), the growth in the experiment on K-562 leukemia was -64.1% (active); in the experiment on MALME-3M melanoma, -74.8% (active); in the experiment with MDA-MB-231 breast, -89.3% (active); in the experiment on RXF 393 renal, -92% (active); in the experiment on SF-268 CNS, -86.7% (active); in the experiment with SF-295 CNS, -86.9% (active). In addition, the growth in the experiment on SF-539 CNS is -93.1% (active); with UACC-257 melanoma, -77.1% (active); in the experiment with M14 melanoma, -68.6% (active); in the experiment with HCT-15 colon, -57.6% (active); in the experiment on HT29 colon, -93.5% (active); in the experiment on SNB-75 CNS, -99.1% (active). Further, the growth is -80.7% (active) with SNB-19 CNS; -89.2% (active) in the experiment on U251 CNS; -90.3% (active) in the experiment on PC-3 prostate; -68.1% (active) in the experiment with SK-MEL-5 melanoma; -86.6% (active) in the experiment on UACC-62 melanoma; -86.5% (active) with LOX IMVI melanoma. The growth in the experiment on SK-MEL-28 melanoma is -97.2% (active); in the experiment with SK-MEL-2 melanoma, -82.9% (active).
